Compound activity deposited in PubChem by several laboratories.
This is a sample that favours compounds with a hit; in the whole collection about 4.9% have one here.
NALP1 yeast inh: NALP1 inflammasome inhibitors in reconstituted yeast, colorimetric, S. cerevisiae, triplicate retest; S. cerevisiae NALP1/ASC/caspase-1 growth, X-gal OD620, 72 h; inhibition, % at 10 µM; 280,000 tested, 0.61% active; in the data active = inhibition mostly above about 24%, no sharp cut-off; inactive = mostly below about 32%
tim23-1 inh: growth inhibitors of tim23-1 mutant yeast, primary screen, luminescence, uHTS; S. cerevisiae tim23-1 growth, BacTiter-Glo luminescence, 24 h; inhibition, % at 20 µM; 330,000 tested, 1.3% active; AID 463212, 2010;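 active = growth inhibition of the mutant yeast at or above 50%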;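 also: temperature-sensitive mutant grown at 25 °C; plate controls were DMSO-treated mutant yeast for no effect and medium wells lacking yeast for full effect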
NALP3 yeast inh: NALP3 inflammasome inhibitors in reconstituted yeast, primary screen, luminescence, uHTS. Yeast reconstituted NLRP3/ASC/caspase-1, beta-gal luminescence, 24 h. inhibition, % at 10 µM. 330,000 tested, 0.39% active;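 active = inhibition of 50% or more; inactive = inhibition below 50%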;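 also: plate controls were induced DMSO wells for no effect and uninduced yeast grown without galactose for full effect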
TIM10 inh: growth inhibitors of isogenic TIM10 control yeast, primary screen, counter-screen for tim10-1 yeast inhibitor project, luminescence, uHTS; 330,000 tested, 1.4% active; inhibition, % at 10 µM; S. cerevisiae TIM10 strain growth, BacTiter-Glo luminescence, 24 h; AID 463195, 2010;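 active = inhibition of 40% or more at the single tested concentration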;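 also: wild-type TIM10 isogenic control strain grown at permissive 25 °C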
tim10-1 inh: growth inhibitors of tim10-1 mutant yeast, primary screen, luminescence, uHTS. S. cerevisiae tim10-1 ts strain growth, BacTiter-Glo, 24 h. 330,000 tested, 2.2% active. inhibition, % at 20 µM;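 active = inhibition of at least 40%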;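 also: mutant grown at 25 °C; 0% = DMSO wells with yeast and 100% = wells holding no yeast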
SKKanGAS inh: S. pyogenes SKKanGAS growth inhibitors in kanamycin, primary screen, streptokinase expression inhibitor project, SKKanGAS strain, BacTiter-Glo luminescence | 6 h | inhibition, % at 7.5 µM | 300,000 tested, 1.3% active;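 active = mean replicate score, as percent of positive control median, at least 50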;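 also: strain carries kanamycin resistance gene driven by streptokinase promoter and grows in 40 µg/ml kanamycin; loss of luminescence reflects streptokinase promoter inhibition or plain growth inhibition; 0% = median of DMSO wells and 100% = positive control at its reference dose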
* hit, by the source's call; nt = no result shown.

SMILES	NALP1 yeast inh	tim23-1 inh	NALP3 yeast inh	TIM10 inh	tim10-1 inh	SKKanGAS inh
Cc1oncc1C(=O)Nc1cccc(C#N)c1	8	10	-1	6	-12	4
CN(C)CCCN(C(=O)CCc1ccccc1)c1nc2ccc(Cl)cc2s1	64*	-8	26	27	-31	1
CCC(C)(C)C1CCC(NC(=O)N2CCN(c3ccccc3O)CC2)CC1 (stereo unspecified)	16	5	23	8	5	2
COc1ccc(NC(=O)c2cc(-c3cc(C)cc(C)c3O)n[nH]2)cc1Cl	7	28	13	26	6	99*
COc1ccc(N2C(=O)c3ccccc3C(C)(C)C2=O)cc1	14	45	15	27	23	3
Cn1c(=O)c2c(ncn2CC(=O)NC[C@H]2O[C@@H](n3cnc4c(N)ncnc43)[C@H](O)[C@@H]2O)n(C)c1=O	nt	28	nt	-3	-5	nt
CCn1c(=O)c(C(=O)NNC(=O)Cc2ccccc2)c(O)c2ccccc21	5	-9	-12	-9	-40	54*
COc1cccc(-c2c(C(=O)N/N=C/c3ccc(C)o3)nnn2-c2nonc2N)c1	15	3	9	4	-2	2
O=C(NCCN1C(=O)S/C(=C\c2ccccc2Cl)C1=O)C1=COCCO1	nt	24	19	27	33	-16
CN(c1ccccc1C(=O)N1CCN(Cc2ccc3c(c2)OCO3)CC1)S(C)(=O)=O	36*	3	23	6	-1	17
COc1ccc(C(=O)NC(=S)NNC(=O)c2ccc(NC(=O)C(C)C)cc2)cc1	-1	29	15	40	38	57*
Oc1ccc(/C=N/n2c(-c3ccco3)csc2=Nc2cccnc2)c(O)c1	23	32	1	17	18	6
O=C(Nc1cccc(C(F)(F)F)c1)Oc1ccc(Cl)c2cccnc12	48*	nt	nt	nt	nt	99*
CC1=CC(=O)C(C(C)C)=C/C1=C(\c1cc(C(C)C)c(OP(=O)(O)O)cc1C)c1ccccc1C(=O)O	6	3	8	21	16	3
O=C(NC(NC(=S)Nc1ccccc1Cl)C(Cl)(Cl)Cl)c1cccc(Cl)c1 (stereo unspecified)	9	-14	-4	1	8	97*
O=C(N/N=C/c1ccccc1)NC1CCCCC1	16	24	13	7	19	-5
CCN(CC(=O)Nc1ccccc1C(F)(F)F)C(=O)/C=C/c1ccc(Cl)c([N+](=O)[O-])c1	nt	5	15	-8	-5	23
Cc1cc(SCC(=O)Nc2cccc(S(=O)(=O)N3CCOCC3)c2)nc2ccccc12	2	32	19	28	22	29
O=C(Nc1ccccc1)N1CCc2ccccc2C1	50*	12	20	12	4	0
Cc1ccc(CCNC(=O)C2CCCN(S(=O)(=O)N3CC(C)CC(C)C3)C2)cc1 (stereo unspecified)	13	18	16	23	29	-1
CC(CCc1ccc(O)cc1)N(C)CCc1ccccc1 (stereo unspecified)	26*	-55	25	-10	-21	0
CCOc1ccc(-c2csc(/C(C#N)=C\c3ccc(O)c([N+](=O)[O-])c3)n2)cc1	38	17	24	20	30	101*
CN1CCN(c2ccccc2/C=C2/C(=O)Nc3ccccc32)CC1	2	20	28	-11	18	0
O=C(c1cc(S(=O)(=O)N2CCN(c3ccccc3)CC2)ccc1Cl)N1CCCCCCC1	nt	36	25	4	-2	3
O=C(N/N=C/c1cc([N+](=O)[O-])cc(Br)c1O)C12CC3CCC(CC(C3)C1)C2	5	29	16	35	20	51*
SMILES	NALP1 yeast inh	tim23-1 inh	NALP3 yeast inh	TIM10 inh	tim10-1 inh	SKKanGAS inh
COCCC(=O)N1CCC(n2nccc2NC(=O)c2ccccc2C)CC1	30	-11	10	-7	0	-2
COc1ccc(CCNCc2ccc(OCc3ccccc3)cc2)cc1	45*	-106	47	-46	-49	-6
CCN1CCN(CCCNC(=O)Cn2cc3c(n2)CCCC3)CC1	44*	-9	-2	3	1	-1
O=C(O)c1ccc(COc2ccc(/C=N/NC(=O)c3cccs3)cc2)cc1	-6	16	10	2	11	5
CCN(CC)c1ccc(N=Cc2ccc([N+](=O)[O-])o2)cc1	76*	48	22	26	35	19
COc1cc(/C=C/C(=O)OCC(=O)Nc2cc(C)on2)ccc1OCC#N	nt	-2	14	-4	8	nt
CCOC(=O)C(=O)NNc1ccc(Cl)cc1	50*	-117	27	-70	7	3
NC(=O)N/N=C(/CCCCCC/C(=N\NC(N)=O)c1ccccc1)c1ccccc1	24	-4	11	-6	-2	53*
O=C(COC(=O)c1ccccc1Br)Nc1ccc2[nH]c(=O)[nH]c2c1	nt	9	-10	-6	7	11
O=C1Cc2cc(S(=O)(=O)Nc3ccc(N4CCOCC4)cc3)ccc2N1	nt	-7	8	0	-17	nt
Cc1ccc(S(=O)(=O)Nc2cccc3ncccc23)s1	6	15	-3	16	35	71*
O=C(NC(=S)N1CCN(c2c(Cl)cccc2[N+](=O)[O-])CC1)c1cccs1	-2	23	33	35	24	76*
CNC(=O)CSc1nnc(-c2ccccn2)n1Cc1ccco1	6	5	-7	-1	21	1
CC(C)OC(=O)c1cccnc1N1CCN(c2cccc(Cl)c2)CC1	13	-7	16	0	22	60*
COc1cc(C2=NOC(C(=O)N3CCCCCC3)C2)cc(OC)c1OC (stereo unspecified)	-7	15	14	5	-8	-1
C[C@H]1COc2c(C3(N)CC3)c(F)cc3c(=O)c(C(=O)O)cn1c23	-20	nt	nt	nt	nt	66*
Cc1ccc(N=CNc2ccc(C)cc2C)c(C)c1	41*	-10	10	-14	-18	-1
Cc1ccc(C(=O)Nc2ccc3c(c2)OCO3)cc1Cl	14	8	19	15	-2	2
FC(F)(F)c1cccc(Nc2nc(N3CCCC3)nc(N3CCCC3)n2)c1	-7	3	12	16	22	75*
CCCCCCOc1ccc(N2C(=O)CC(N3CCN(CCN=CC4=C(O)CC(C)(C)CC4=O)CC3)C2=O)cc1 (stereo unspecified)	-4	19	36	22	32	1
